# Source: PubChem BioAssay (EPA / NIEHS)
# Results filed as inconclusive are left out. The source made the active and inactive calls. How the source made its calls: active means hit-call score of the fitted dose curve at least 0.9, where 1 is the maximum; inconclusive means response in the unintended direction; inactive means score below 0.9.
# Assay: TOX21_p53_BLA_p2_viability: Viability Assessment in the Tox21 HCT-116 p53 Agonism Beta-lactamase Assay, Phase 2 (AID 2283591);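 further: compound exposure lasted 16 h at 37 °C; actives lower the ATP signal meaning cytotoxicity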
# Source text: TOX21_p53_BLA_p2 is a cell-based, single-readout assay that uses HCT116, a human intestinal cell line, […] in a 1536-well plate.TOX21_p53_BLA_p2_viability is an assay readout measuring cellular ATP content and detected with CellTiter-Glo Luciferase-coupled ATP quantitation.TOX21_p53_BLA_p2_viability used a type of viability reporter where loss-of-signal activity can be used to understand changes in the cell viability. Furthermore, this assay endpoint can be referred to as a secondary readout, because this assay has produced multiple assay endpoints where this one serves a viability function. To generalize the intended target to other relatable targets, this assay endpoint is annotated to the cell cycle intended target family, where the subfamily is cytotoxicity.
# Thawing Method: Place 14 mL of pre-warmed thaw medium into a 15 mL of conical tub. Remove the vial of cells to be thawed from liquid nitrogen and thaw rapidly by placing at 37C in a water bath with gentle agitation for 1-2 minutes. Decontaminate the vial by wiping with 70% ethanol before opening in a biological safety cabinet. Transfer the vial contents drop-wise into 14 mL of thaw medium in a sterile 15-mL conical tub. Centrifuge cells at 900 rpm for 4 minutes and resuspend in thaw medium. Transfer contents to the T75 tissue culture flask containing Thaw Medium and place flask in a humidified 37C/5% CO2 incubator. Switch to growth medium at first passage.Propagation Method: Aspirate medium, rinse once in DPBS, add 0.25% Trypsin/EDTA and swirl to coat the cell evenly. Add an equal volume of Growth Medium to inactivate Trypsin after 2-3 minutes incubation at 37C. Centrifuge cells at 900 rpm for 4 minutes and resuspend in growth medium. Cell should be passage or fed at least twice a week.Assay Protocol: Harvest cells from culture in growth medium and resuspend in assay medium. 2.2 Dispense 4000 cells/5 uL/well into 1536-well black/clear bottom plates using a Multidrop dispenser. After the cells were incubated at 37C for 5 hours, 23 nL of compounds dissolved in DMSO were transferred to the assay plate by a PinTool resulting in a 217-fold dilution. Incubate the plates for 16 hours at 37C, 5% CO2. Add 1 uL of 6X LiveBLAzer FRET B/G (CCF4-AM) Substrate Mixture to each well using a BioRAPTR dispenser and incubate the plates at room temperature for 2 hours. Measure fluorescence intensity at 460 and 530 nm emission and 405 nm excitation by an Envision detector. Data is expressed as the ratio of 460nm/530nm emissions. Add 4 uL of Cell-titer Glo to each well using BioRAPTR and incubate the plates at room temperature for […]. For cell viability readout that measures cytotoxicity, 4 ul/well of CellTiter-Glo reagent was added into the assay plates using a Flying Reagent Dispenser. After 30 min incubation at room temperature, the luminescence intensity in the plates was measured using a ViewLux plate reader.
Compound,outcome,AC50
S=P(N1CC1)(N1CC1)N1CC1,inactive,–
CCOC(N)=O,inactive,–
CCCCC(CC)C(=O)OCCOCCOCCOC(=O)C(CC)CCCC (centres undefined),inactive,–
NC(=O)NN=Cc1ccc([N+](=O)[O-])o1,inactive,–
O=C(N[C@H](CO)[C@H](O)c1ccc([N+](=O)[O-])cc1)C(Cl)Cl,inactive,–
CCn1nc(C)c2c1C(=O)NCC(c1ccc(O)cc1)=N2,inactive,–
OCc1c[nH]c2ccccc12,inactive,–
O=C(O)c1cccc(C[C@@H]2COc3ccc(OCc4nc5cc(F)ccc5s4)cc3[C@@H]2O)c1,inactive,–
O=C1CN(N=Cc2ccc([N+](=O)[O-])o2)C(=O)N1,inactive,–
CCCCCCCCN(C)C,inactive,–
OC(CCl)CCl,inactive,–
CC1(C)C(=O)N(Cl)C(=O)N1Cl,inactive,–
OCCOCCOCCO,inactive,–
CCCCCCCCCCCCCCCCOS(=O)(=O)O,inactive,–
CCCCCCCC/C=C\CCCCCCCC(=O)OC[C@@H](O)[C@H]1OC[C@H](O)[C@H]1O,inactive,–
C=CN1CCCC1=O,inactive,–
O=S1(=O)CCCO1,inactive,–
CCCCN1C(=O)[C@@H]([C@H](O)C2CCCCC2)NC(=O)C12CCN(Cc1ccc(Oc3ccc(C(=O)O)cc3)cc1)CC2,inactive,–
CCc1ccc(O)c(C(C)(C)C)c1,–,69.5 µM (active)
Cc1cccc(O)c1C,inactive,–
C[C@]12C=CC(=O)C=C1CC[C@H]1[C@@H]3C[C@@H](O)[C@](O)(C(=O)CO)[C@@]3(C)C[C@H](O)[C@@]12F,inactive,–
CCCCCCCCCC,inactive,–
c1ccc2ncccc2c1,inactive,–
CC(C)c1nnc2ccc(-c3ocnc3-c3cc(F)ccc3F)cn12,inactive,–
c1ccc2cc3ccccc3cc2c1,inactive,–
CCCCCCCCCCCCCCO,inactive,–
CC(=O)c1ccccc1,inactive,–
NNC(=O)c1ccncc1,inactive,–
OC(Cn1cncn1)(Cn1cncn1)c1ccc(F)cc1F,inactive,–
